Assay in all cases: NCI-60 one-dose screen, 48 h (100 = growth as untreated, 0 = no growth, -100 = all killed)
Common to all, as to details: 10 µM unless noted

The subject of assay [1] is HCT-15 colon.
Assay [2] concerns HT29 colon.
Assay [3] deals with SNB-75 CNS.
Assay [4] relates to SNB-19 CNS.
Assay [5] relates to U251 CNS.
Assay [6] deals with PC-3 prostate.
For assay [7], the system named is SK-MEL-5 melanoma.
In assay [8] the test system is UACC-62 melanoma.
Assay [9] relates to LOX IMVI melanoma.
Assay [10] concerns SK-MEL-28 melanoma.
Assay [11] concerns SK-MEL-2 melanoma.
Assay [12] relates to EKVX NSCLC.
The subject of assay [13] is SN12C renal.
Assay [14] has as its system UO-31 renal.
In assay [15] the test system is TK-10 renal.
Assay [16] concerns ACHN renal.
For assay [17], the system named is CAKI-1 renal.
Assay [18] concerns A498 renal.
For assay [19], the system named is CCRF-CEM leukemia.
For assay [20], the system named is MOLT-4 leukemia.

The source of these data is PubChem BioAssay (NCI).

SMILES strings stand for the structures. This is part of a sample that, as a whole, favours compounds with a hit. Of some 83,000 tested, about 20% had one in any assay.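 Single-concentration screen, 48 h exposure, 96-well plates. Endpoint: percent growth. Below 10 = active.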 Unmarked numbers belong to inactive results. Active and inactive are the calls of the source.

Turning to `CC(C)CCNC(=O)Cn1cccc(NC(=O)OCc2ccccc2)c1=O`, the growth in [1] was 111%; in assay [2], 108%; in assay [3] it was 79.9%; in assay [4], 103%; in assay [5] it was 101%; in [6] it was 92.3%. The growth in assay [7] is 96.1%; in assay [8] it was 111%; in assay [9], 89.8%; in assay [10], 98.8%; in assay [11], 112%; in assay [12] it was 101%. The growth in [13] is 103%; in assay [14] it was 76%; in assay [15] it was 130%; in assay [16], 103%; in assay [17] it was 70.3%; in assay [18], 117%. In addition, the growth in assay [19] was 96.6%; in [20], 106%.

On to `CN1CCN(c2ccc(NC(=O)c3cncnc3Nc3ccc(OCc4ccccn4)c(Cl)c3)cc2)CC1`, for which the growth in assay [1] was -44.4% (active); in [2], -14.8% (active); in [3], 59.8%; in assay [4] it was 69.6%; in assay [5], 2.96% (active); in assay [6], 61%. The growth in assay [7] is 47.2%; in [8], -69.9% (active); in [9], -22.1% (active); in assay [10], -86% (active); in assay [11], 21.6%; in [12], 85.6%. In addition, the growth in assay [13] is 59.2%; in assay [14] it was -72.1% (active); in [15] it was 92.4%; in assay [16], 51.8%; in assay [17], 64.2%; in [18], 67.2%. Further, the growth in assay [19] is 11.2%; in assay [20] it was 8.56% (active).

As for `Cc1nnc(-n2c(O)cc(=O)n(-c3ccccc3)c2=S)nc1/C=C/c1ccc(N(C)C)cc1`, the growth was 28.9% in assay [1]; 24.3% in assay [2]; 17.3% in assay [3]; 59.8% in assay [4]; 53.7% in assay [5]; 67.1% in assay [6]. The growth was 60.6% in assay [7]; 11.7% in assay [8]; 18.8% in assay [9]; 58.6% in assay [10]; 55.2% in assay [11]; 66.7% in [12]. The growth was 65.3% in [13]; 17.1% in assay [14]; 28.1% in assay [15]; 62% in assay [16]; 23.4% in assay [17]; 52.1% in assay [18]. Further, the growth was 52.5% in assay [19] and 56.1% in assay [20].

In the case of `O=C1COCCN1c1ccc(Nc2nc(Cl)nc(OCc3cn(Cc4ccccc4)nn3)n2)cc1`, the growth in assay [1] was 93.3%; in assay [2], 90.8%; in assay [3], 101%; in assay [4], 90.3%; in assay [5], 83.4%; in assay [6], 89.4%. The growth in assay [7] is 95.8%; in assay [8] it was 92.2%; in [9], 75.7%; in assay [10] it was 101%; in [11], 85.6%; in [12], 99.5%. For the same compound, the growth was 94.2% in assay [13]; 73.6% in assay [14]; 98.6% in [15]; 101% in [16]; 84.4% in assay [17]; 92.2% in [18]. The growth was 60% in [19] and 62% in [20].

With `CCC(C)N(c1ccc(Cl)cc1)c1nc(-c2ccc(Br)cc2)cs1` (stereo not given), the growth is 97.7% in [1]; 106% in [2]; 102% in assay [3]; 105% in [4]; 98% in assay [5]; 99.9% in assay [6]. Further, the growth in assay [7] was 104%; in [8], 87.2%; in assay [9] it was 93.3%; in [10], 111%; in assay [11], 105%; in assay [12] it was 80.2%. In addition, the growth in assay [13] was 99.2%; in [14], 81.3%; in [15], 131%; in assay [16] it was 96.4%; in assay [17], 70.9%; in assay [18], 94.7%. The growth in assay [19] is 81.7%; in assay [20] it was 82.7%.

Take `O=C1N(Cc2ccccc2Cl)c2ccccc2C12NN=C(c1cccc(Cl)c1)S2` (stereo not given): the growth was 0.214% (active) in assay [1]; 94.4% in assay [2]; 16.7% in [3]; 20.9% in assay [4]; -30% (active) in assay [5]; -64.3% (active) in [6]. The growth in assay [7] is 14.5%; in assay [8], -44.3% (active); in [9], -19.4% (active); in assay [10], 7.1% (active); in assay [11], -23.1% (active); in assay [12] it was -31% (active). The growth in assay [13] is -19.8% (active); in assay [14] it was -58.3% (active); in [15] it was -3.68% (active); in assay [16] it was -47.1% (active); in [17], -30.7% (active); in assay [18], -85.9% (active). The growth in [19] was 1.03% (active); in [20], -18% (active).

In the case of `O=C(CCCCCCN1CC(=O)N2[C@H](c3cc(Br)cs3)c3[nH]c4ccccc4c3C[C@H]2C1=O)NO`, the growth in assay [1] was 96.9%; in [2], 50.7%; in [3], 26.2%; in assay [4] it was 41.1%; in [5], 33.3%; in assay [6] it was 46.9%. Further, the growth in [7] is 27%; in assay [8], 12%; in assay [9], 8.65% (active); in assay [10], 27.7%; in assay [11], 50%; in assay [12], 75.4%. Moreover, the growth in [13] is 53.7%; in assay [14] it was 39.6%; in assay [15], 32%; in assay [16], 47.8%; in assay [17], 43.7%; in assay [18] it was 58.6%. Besides, the growth in assay [19] is 23.9%; in assay [20], 9.39% (active).
